From the supplement of paper PMC4840960 come the findings set out here.

Structures can show the parent of a compound that is named as a salt. ± gives the standard deviation of the averaged measurements.

For this experiment, the system named is E18 rat cortical neuron-glia co-culture. Briefly: fiber score / MBP score (myelination specific beyond OL differentiation) (ratio); higher = more myelination-specific MBP alignment. To be noted: 1 µM; treatment time: 8 days (DIV5-DIV13). An outline of the steps:
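Papain-dissociated primary E18 rat cortical co-cultures, plated at 20,000 cells/well on poly-d-lysine/laminin 96-well plates, were exposed to library compounds at 1 or 5 µM in myelination medium between DIV5 and DIV13. Following fixation in 4 % paraformaldehyde, cultures were stained for MBP, Olig2 and DAPI, and four 10X fields per well were analysed in duplicate wells. Values are the ratio of fiber score (continuous MBP fiber length per Olig2+ nucleus) to MBP score (thresholded MBP area × intensity per Olig2+ nucleus).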
`CCOC(=O)[C@H](CCc1ccccc1)N[C@H]1CCc2ccccc2N(CC(=O)O)C1=O` [Benazepril]: the “fiber score / MBP score” value came to 0.766. The value for `Cc1cc2c(s1)Nc1ccccc1N=C2N1CCN(C)CC1` [Olanzapine] was 1.2; that for `CC1=C(C/C=C(\C)CCC[C@H](C)CCC[C@H](C)CCCC(C)C)C(=O)c2ccccc2C1=O` [Phylloquinone] was 0.894; that for `CN(CCO)CC(O)Cn1cnc2c1c(=O)n(C)c(=O)n2C` (centres undefined) [Jupal] was 0.827. As to `C[C@H]1C[C@@H]2[C@H]([C@@H](O)C[C@@]3(C)[C@H]2CC[C@]3(O)C(=O)CO)[C@@]2(C)C=CC(=O)C=C12` [Methylprednisolone], the “fiber score / MBP score” value is 0.918. The value for `CC(=O)OCC(=O)[C@@]1(O)CC[C@H]2[C@@H]3CCC4=CC(=O)C=C[C@]4(C)[C@H]3[C@@H](O)C[C@@]21C` [Prednisolone acetate] was 0.826; that for `Clc1cccc(Cl)c1NC1=NCCN1` [Clonidine hydrochloride] was 0.735. On to `Cn1ccnc1S` [Methimazole], for which the “fiber score / MBP score” value amounted to 0.372. As for `C[C@@H]1C[C@H]2[C@@H]3C[C@H](F)C4=CC(=O)C(Cl)=C[C@]4(C)[C@@]3(F)[C@@H](O)C[C@]2(C)[C@@]1(O)C(=O)CO` [Halometasone hydrate], the figure is 0.566; as for `COc1c(N2C[C@@H]3CCCN[C@@H]3C2)c(F)cc2c(=O)c(C(=O)O)cn(C3CC3)c12` [Moxifloxacin], 0.766. As for `CC(C)NCC(O)c1ccc(O)c(O)c1` (centres undefined) [Isoproterenol], the figure is 0.965; as for `CC(C)(C#N)c1cc(Cn2cncn2)cc(C(C)(C)C#N)c1` [Anastrozole], 0.803; as for `CO[C@@]1(NC(=O)Cc2cccs2)C(=O)N2C(C(=O)O)=C(COC(N)=O)CS[C@@H]21` [Cefoxitin], 0.901. As for `Cc1cnc(C(=O)NCCc2ccc(S(=O)(=O)NC(=O)NC3CCCCC3)cc2)cn1` [Glipizide], the figure is 1.13; as for `COc1ccc(CN2CCN(C(c3ccc(F)cc3)c3ccc(F)cc3)CC2)c(OC)c1OC` [Lomerizine], 1.05; as for `CC1COc2c(N3CCN(C)CC3)c(F)cc3c(=O)c(C(=O)O)cn1c23` (centres undefined) [Ofloxacin], 0.775 ± 0.041. Regarding `CN(C)CCOC(c1ccccc1)c1ccccc1` [Diphenhydramine], the “fiber score / MBP score” value turned out to be 0.668. `C/C(=C\C(=O)OCCCCCCCCC(=O)O)C[C@@H]1OC[C@H](C[C@@H]2O[C@H]2[C@@H](C)[C@H](C)O)[C@@H](O)[C@H]1O` [Mupirocin]: the “fiber score / MBP score” value amounted to 0.423. Consider `CC[C@@H]1C(=O)OC[C@@H]1Cc1cncn1C` [Pilocarpine], for which the “fiber score / MBP score” value was 0.814.

As to `CNCCC=C1c2ccccc2CCc2ccccc21` [Nortriptyline], the “fiber score / MBP score” value is 0.847. For the compound `CC1(C)S[C@@H]2[C@H](NC(=O)[C@H](N)c3ccc(O)cc3)C(=O)N2[C@H]1C(=O)O` [Amoxicillin], the “fiber score / MBP score” value worked out at 0.764.

`C=C[C@H]1CN2CC[C@H]1C[C@H]2[C@H](O)c1ccnc2ccc(OC)cc12` [Quinine]: the “fiber score / MBP score” value stood at 0.921. The value for `C#C[C@]1(O)CC[C@H]2[C@@H]3[C@H](C)CC4=C(CCC(=O)C4)[C@H]3CC[C@@]21C` [Tibolone] was 0.647. The value for `C[C@@H]1C[C@H]2[C@@H]3CCC4=CC(=O)C=C[C@]4(C)[C@@]3(F)[C@@H](O)C[C@]2(C)[C@H]1C(=O)CO` [Desoximetasone] was 0.95; that for `COc1ccc2c3c1O[C@H]1C[C@@H](O)C=C[C@@]31CCN(C)C2` [Galantamine] was 0.69.

In the case of `N[C@@H](C(=O)N[C@@H]1C(=O)N2C(C(=O)O)=C(Cl)CS[C@H]12)c1ccccc1` [Cefaclor], the “fiber score / MBP score” value came to 0.944. The value for `CC1(C)S[C@@H]2[C@H](NC(=O)COc3ccccc3)C(=O)N2[C@H]1C(=O)O` [Penicillin V] was 0.881; that for `CN1CCN(C2=Nc3cc(F)ccc3Cc3ccccc32)CC1` [Fluperlapine] was 1.15. Take `CNC(=C[N+](=O)[O-])NCCSCc1ccc(CN(C)C)o1` [Ranitidine]: the “fiber score / MBP score” value came to 0.594. As for `C[C@H]1C[C@H]2[C@@H]3CCC4=CC(=O)C=C[C@]4(C)[C@@]3(F)[C@@H](O)C[C@]2(C)[C@@]1(O)C(=O)CCl` [Clobetasol], the figure is 0.961; as for `CC(COc1ccccc1)N(CCCl)Cc1ccccc1` (centres undefined) [Phenoxybenzamine], 0.774; as for `Nc1ccc(O)c(C(=O)O)c1` [Mesalamine], 0.748. As for `CC12CC3CC(C)(C1)CC(N)(C3)C2` [Memantine], the figure is 1.07 ± 0.024. As for `C[C@H]1O[C@H](O[C@H]2[C@H](O)[C@@H](O)[C@@H](O[C@H]3[C@H](O)[C@@H](O)C(O)O[C@@H]3CO)O[C@@H]2CO)[C@H](O)[C@@H](O)[C@@H]1N[C@H]1C=C(CO)[C@@H](O)[C@H](O)[C@H]1O` (some centres undefined) [Acarbose], the figure is 0.856.
